Test results as given in PubChem BioAssay (NCATS).
Inconclusive results are not listed. Calls of active or inactive are those of the source. The call rests on the fitted dose curve; in most records, active means well fitted inhibition curve with a large enough effect; inconclusive means small, poorly fitted or top-dose-only effect; inactive means no such curve, though single readings can be large or run the other way.

Target: Tyrosine-protein kinase Yes (Homo sapiens) (UniProt P07947)
Assay: qHTS for small molecule inhibitors of Yes1 kinase: Primary Screen (AID 686947); further: nearly all actives have a fitted effect of over 60% in size
Details: Yes1 kinase biochemical qHTS inhibition; series mostly up to 76.9 µM
How it was run: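 In this qHTS format, inhibition is expressed relative to DMSO controls with enzyme (maximum) and without enzyme (minimum). The 60 min room-temperature reaction uses 0.1 mM ATP, with ADP detected by luminescence.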
Potency means the concentration at half of the fitted maximal effect.

Tyrosine-protein kinase Yes (Homo sapiens), sequence (P07947 whole entry, looked up): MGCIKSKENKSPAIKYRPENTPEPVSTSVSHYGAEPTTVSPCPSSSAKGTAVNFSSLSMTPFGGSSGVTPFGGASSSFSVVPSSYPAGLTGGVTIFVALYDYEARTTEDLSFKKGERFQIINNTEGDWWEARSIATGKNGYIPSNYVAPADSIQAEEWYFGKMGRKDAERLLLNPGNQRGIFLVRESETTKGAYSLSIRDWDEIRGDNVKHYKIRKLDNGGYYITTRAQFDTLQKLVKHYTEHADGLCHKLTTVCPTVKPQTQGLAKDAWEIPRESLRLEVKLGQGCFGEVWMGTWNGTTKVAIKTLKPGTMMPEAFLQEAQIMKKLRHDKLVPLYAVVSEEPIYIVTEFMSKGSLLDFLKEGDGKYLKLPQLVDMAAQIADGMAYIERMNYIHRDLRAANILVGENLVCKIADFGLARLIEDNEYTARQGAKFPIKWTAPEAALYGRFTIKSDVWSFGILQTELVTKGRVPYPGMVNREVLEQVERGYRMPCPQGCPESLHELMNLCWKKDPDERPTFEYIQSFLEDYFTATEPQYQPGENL

Potency, active:
CS(=O)(=O)CCNCc1ccoc1-c1ccc2ncnc(Nc3ccc(OCc4ccccc4)cc3)c2c1 3.68 µM
COc1cccc(C=NNc2ncnc3c2cnn3-c2cccc(OC)c2)c1 7.33 µM
CC(C)c1ccc(-c2cc(-c3cn[nH]c3-c3ccccn3)ccn2)cc1 23.2 µM

Potency, inactive:
Fc1ccc(Nc2nccc(-c3c(-c4ccc(C(F)(F)F)cc4)nn4ncccc34)n2)cc1F
CCC(=O)Nc1ccc(C)c(-c2ccc(C(=O)NCC3CC3)cc2)c1
CC(=O)Nc1cccc(C#Cc2cncnc2Nc2ccc(OCc3cccc(F)c3)c(Cl)c2)n1
CCn1c(-c2nonc2N)nc2ccccc21
Nc1nc(-c2ccccn2)c(-c2ccc3ncccc3n2)s1
